We go through eight molecules from PubChem BioAssay (NCI).

What all share (assay): NCI-60 one-dose screen, 48 h (100 = growth as untreated, 0 = no growth, -100 = all killed)
Assay [1] relates to SR leukemia.
Assay [2] has as its system OVCAR-8 ovarian.
The subject of assay [3] is OVCAR-5 ovarian.
Assay [4] has as its system OVCAR-4 ovarian.
Assay [5] deals with SK-OV-3 ovarian.
Assay [6] relates to IGROV1 ovarian.
The subject of assay [7] is OVCAR-3 ovarian.
Assay [8] has as its system HS 578T breast.
Assay [9] has as its system NCI/ADR-RES ovarian.
Assay [10] has as its system RPMI-8226 leukemia.

Values joined by “and” are separate entries in the source; they are usually repeats but may differ in a detail not shown here. Equal entries are not always repeated. This is part of a sample that, as a whole, favours compounds with a hit. Of some 83,000 tested, about 20% had one in any assay.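 Values shown are percent growth following 48 h exposure of cells in 96-well plates to a single concentration of compound; below 10 was considered active.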 Active and inactive are the calls of the source.

As to `O=C(O)c1sccc1O`, the growth in assay [1] (10 µM) was 67.7% (inactive); in [1] (100 µM) it was 4.33% (active); in [2] (10 µM), 82.4% (inactive); in [2] (100 µM), 37.8% (inactive); in assay [3] (10 µM), 102% (inactive); in assay [3] (100 µM), 38% (inactive). Also, the growth was 76.5% (inactive) in [4] (10 µM); 29.9% (inactive) in assay [4] (100 µM); 84.5% (inactive) in [5] (10 µM); 80.9% (inactive) in assay [5] (100 µM); 74.7% (inactive) in assay [6] (10 µM); 36% (inactive) in [6] (100 µM). Moreover, the growth was 75.1% (inactive) in assay [7] (10 µM); 11.1% (inactive) in assay [7] (100 µM); 65.6% (inactive) in [8] (10 µM); 19.5% (inactive) in assay [8] (100 µM); 81.5% (inactive) in assay [9] (10 µM); 36% (inactive) in [9] (100 µM).
Consider `CC(C)(C)c1cc(NC(=O)Cc2ccc(-c3cnc4cc(-c5cnn(CCN6CCOCC6)c5)ccc4n3)cc2)no1`, for which the growth in [1] (10 µM) was 9.16% (active); in assay [1] (30 µM) it was 8.04% (active); in [2] (10 µM) it was 18.6% (inactive); in assay [2] (30 µM), 26.1% (inactive); in assay [3] (10 µM), 24.2% (inactive); in assay [3] (30 µM) it was 20.1% (inactive). The growth in assay [4] (10 µM) is 10.1% (inactive); in assay [4] (30 µM) it was 22.9% (inactive); in assay [5] (10 µM) it was -14.1% (active); in [5] (30 µM), 9.27% (active); in assay [6] (10 µM), -7.95% (active); in assay [6] (30 µM), -9.55% (active). For the same molecule, the growth is 28.4% (inactive) in [7] (10 µM); 22% (inactive) in [7] (30 µM); -5.25% (active) in assay [8] (10 µM); 3.43% (active) in assay [8] (30 µM); 12.8% (inactive) in [9] (10 µM); 16.9% (inactive) in assay [9] (30 µM).
Take `CC(C(=O)O)n1cc(C#N)c(=O)[nH]c1=O` (centres undefined): the growth in assay [1] (10 µM unless noted) is 93.5% (inactive) and 99.9% (inactive); in [10] (10 µM unless noted) it was 106% (inactive) and 104% (inactive); in assay [2] (10 µM unless noted) it was 103% (inactive) and 113% (inactive); in assay [3] (10 µM unless noted), 94.8% (inactive) and 105% (inactive); in [4] (10 µM unless noted) it was 108% (inactive) and 110% (inactive); in [5] (10 µM unless noted) it was 102% (inactive) and 98.6% (inactive). Also, the growth is 101% (inactive) and 109% (inactive) in [6] (10 µM unless noted); 116% (inactive) and 101% (inactive) in assay [7] (10 µM unless noted); 114% (inactive) and 113% (inactive) in assay [8] (10 µM unless noted); 106% (inactive) in [9] (10 µM unless noted).
For `CCc1ccccc1-n1c(N)c(C#N)c(-c2ccc(OC)c(OC)c2)c(C#N)c1=O`, the growth is 83% [100 µM] (inactive) in [1] (10 µM unless noted); 112% (inactive) in assay [10] (10 µM); 87.7% (inactive) in assay [10] (100 µM); 109% (inactive) in assay [2] (10 µM); -24.4% (active) in assay [2] (100 µM); 107% (inactive) in assay [3] (10 µM). The growth in assay [3] (100 µM) is 48.6% (inactive); in assay [4] (10 µM) it was 113% (inactive); in assay [4] (100 µM), 28% (inactive); in assay [5] (10 µM) it was 111% (inactive); in [5] (100 µM), -20.7% (active); in assay [6] (10 µM), 107% (inactive). Besides, the growth in [6] (100 µM) was 22.2% (inactive); in assay [7] (10 µM), 113% (inactive); in [7] (100 µM), 13.4% (inactive); in [8] (10 µM) it was 116% (inactive); in assay [8] (100 µM), 27.2% (inactive); in assay [9] (10 µM), 111% (inactive). In assay [9] (100 µM), the growth was 22.1% (inactive).
For `O=C1c2c(O)cc(O)cc2OC(c2ccc(O)c(O)c2)C1O` (centres undefined), the growth in assay [1] (10 µM unless noted) is 101% (inactive); in assay [10] (10 µM unless noted), 99.5% (inactive); in assay [2] (10 µM unless noted), 99.1% (inactive); in assay [3] (10 µM unless noted), 104% (inactive); in assay [4] (10 µM unless noted), 113% (inactive); in assay [5] (10 µM unless noted), 109% (inactive). Moreover, the growth in assay [6] (10 µM unless noted) was 126% (inactive); in assay [7] (10 µM unless noted), 123% (inactive); in assay [8] (10 µM unless noted), 109% (inactive).
For `Cn1c(SSc2ccc(-c3cccnc3)n2C)ccc1-c1cccnc1`, the growth in [1] (10 µM unless noted) is 86.8% (inactive) and 58.3% (inactive); in [10] (10 µM unless noted), 96.5% (inactive) and 92.1% (inactive); in assay [2] (10 µM unless noted), 97.4% (inactive) and 103% (inactive); in [3] (10 µM unless noted) it was 141% (inactive) and 115% (inactive); in [4] (10 µM unless noted), 80.3% (inactive) and 101% (inactive); in [5] (10 µM unless noted) it was 131% (inactive) and 120% (inactive). The growth is 103% (inactive) and 88.1% (inactive) in assay [6] (10 µM unless noted); 98.9% (inactive) and 102% (inactive) in [7] (10 µM unless noted); 104% (inactive) in [8] (10 µM unless noted); 103% (inactive) and 101% (inactive) in assay [9] (10 µM unless noted).
On to `Cc1n[nH]c(=O)n(/N=C\c2c[nH]c3ccccc23)c1=O`, for which the growth is 108% (inactive) in [1] (10 µM unless noted); 105% (inactive) in assay [10] (10 µM unless noted); 102% (inactive) in assay [2] (10 µM unless noted); 106% (inactive) in assay [3] (10 µM unless noted); 96.9% (inactive) in assay [4] (10 µM unless noted); 97.2% (inactive) in [5] (10 µM unless noted). Moreover, the growth in [6] (10 µM unless noted) was 102% (inactive); in [7] (10 µM unless noted), 107% (inactive); in [8] (10 µM unless noted), 108% (inactive); in assay [9] (10 µM unless noted) it was 106% (inactive).
With `CCOc1ccc2cc(-c3nn(CC4CCNCC4)c4ncnc(N)c34)ccc2c1`, the growth in assay [1] (10 µM unless noted) was 59.3% (inactive) and -25.2% (active); in assay [10] (10 µM unless noted), 90.6% (inactive) and -13.2% (active); in assay [2] (10 µM unless noted), 92.1% (inactive) and 58.5% (inactive); in assay [3] (10 µM unless noted), 92% (inactive) and 70.5% (inactive); in [4] (10 µM unless noted) it was 55.8% (inactive) and 42.7% (inactive); in assay [5] (10 µM unless noted) it was 91.7% (inactive) and 45.9% (inactive). The growth in [6] (10 µM unless noted) is 92.7% (inactive) and 47.8% (inactive); in [7] (10 µM unless noted) it was 101% (inactive) and 74.7% (inactive); in assay [8] (10 µM unless noted), 83.8% (inactive) and 22.1% (inactive); in assay [9] (10 µM unless noted) it was 99.5% (inactive) and 93.5% (inactive).
